Assay results reported in the supplement of paper PMC8269313.

System: 4T1
Assay: % inhibition of 4T1 cell number vs DMSO control; higher = stronger growth inhibition
Conditions: 1 µM, 3 days
Summary of the method: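 In 96-well imaging plates whose edge wells went unused, 3000 4T1-H2B-GFP mouse breast cancer cells per well were seeded in 2% FBS medium onto plastic, denuded lung matrix, mCAF1 fibroblast-derived matrix, Matrigel (15 μg/mL) or 0.2% gelatin. Sixteen hours on, kinase inhibitors went in at 1 μM final for 3 days before formalin fixation, DAPI staining and imaging on an INCell Analyzer 2200. Counting of GFP-positive nuclei gave cell numbers, from which percent inhibition relative to control was derived.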

[1] = substrate: lung fibroblast-derived matrix
[2] = substrate: mCAF1 fibroblast-derived matrix

Row | Structure (SMILES) | % inhibition of 4T1 cell number (substrate: Matrigel) [%] | % inhibition of 4T1 cell number (substrate: gelatin) [%] | % inhibition of 4T1 cell number [1] [%] | % inhibition of 4T1 cell number [2] [%] | % inhibition of 4T1 cell number (substrate: plastic) [%]
1 | O=C1NC(=O)c2c1c1c3ccccc3n3c1c1c2c2ccccc2n1[C@H]1CC[C@@H]3O1 | 30 | 44.2 | -1.14 | 29.4 | 87.4
2 | O=[N+]([O-])/C=C/c1ccc2c(c1)OCO2 [Syk Inhibitor III] | -4.15 | -72.6 | -12.2 | -33.4 | -19.4
3 | NC(=NN=Cc1ccc(-c2cccc([N+](=O)[O-])c2)o1)N[N+](=O)[O-] [ERK Inhibitor III] | 24.7 | 24.5 | -2.29 | -12.4 | 41.4
4 | CC(C)(C)c1cc(C=C(C#N)C#N)cc(Br)c1O | 46.6 | -2.78 | 2.02 | 0.929 | 35.7
5 | O=S(=O)(c1c(O)c(Cl)cc(Cl)c1Cl)c1c(O)c(Cl)cc(Cl)c1Cl [p38 MAP Kinase Inhibitor IV] | -24.4 | 7.41 | -2.09 | 31.2 | -30.3
6 | COC(=O)[C@]1(O)C[C@@H]2O[C@@]1(C)n1c3ccccc3c3c4c(c5c6ccccc6n2c5c31)C(=O)NC4 [K-252a, Nocardiopsis sp.] | 87.4 | 91.8 | 2.02 | 98.1 | 91.5
7 | COc1ccc2c(c[n+](C)c3c4cc5c(cc4ccc23)OCO5)c1OC [Chelerythrine Chloride] | 20 | -43 | 4.48 | 8.26 | -4.98
8 | COc1ccc2c(c1)/C(=C/c1cnc[nH]1)C(=O)N2 | 24.5 | 50.7 | 8.25 | 17.6 | 17.3
